# Assay results published in PubChem BioAssay (NCATS).
# Where “and” joins values, the source holds several entries; their conditions need not be identical. Identical values can stand only once. Records with an inconclusive call do not appear. Calls of active or inactive are those of the source. Unless noted, the call rests on the fitted dose curve; in most records, active means well fitted curve in the direction sought with a large enough effect; inconclusive means small, poorly fitted or top-dose-only effect, or another doubt; inactive means no such curve, though single readings can be large; an effect the other way counts as inactive or inconclusive.
# Assays:
# [1] = qHTS assay for small molecule agonists of retinoid X receptor alpha signaling (AID 588544; calls by dose curve;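 on activation: 0% = DMSO basal wells and 100% = reference agonist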); settings: HEK293T RXRa-UAS-bla, beta-lactamase reporter, 18 h; 530 nm emission
# [2] = biological target: Retinoic acid receptor RXR-alpha (Homo sapiens) (UniProt P19793); test: as above; settings: HEK293T RXRa-UAS-bla, beta-lactamase reporter, 18 h; series mostly up to 76.7 µM
# [3] = biological target: Thyroid hormone receptor beta (Homo sapiens) (UniProt P10828); test: qHTS assay for small molecule agonists of thyroid hormone receptor beta signaling (AID 588545; calls by dose curve); settings: TR-UAS-bla GripTite HEK 293, beta-lactamase ratio, agonist mode, 18 h, percent of T3 response, DMSO as zero; series mostly up to 76.7 µM
# Method in brief: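 Cells (2500/well) were seeded, incubated 4 hrs at 37 C, dosed with a compound series, incubated 18 hrs, loaded with CCF4 dye for 2 hrs at RT, then read for fluorescence. Data were scaled between DMSO (0%) and 10 nM T3 (100%).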
# [4] = qHTS assay for small molecule antagonists of retinoid X receptor alpha signaling (AID 588546; active means well fitted inhibition curve with a large enough effect in the signal ratio, with a control signal flat, not every such curve was filed as active; the % refers to the signal ratio; further: potency means the concentration at half of the fitted maximal effect;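 on max response: cells stimulated with 9-cis-retinoic acid as agonist; on the % scale 0 is the no-effect control and ±100 the full control effect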); settings: HEK293T RXRa-UAS-bla, beta-lactamase ratio, antagonist mode; measured here: W530 green channel, cytotoxicity proxy
# Method in brief: (§1)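 Beta-lactamase reporter inhibition, read as CCF4 fluorescence ratio (ex 405, em 460/530 nm) after 2 h at RT. HEK293T UAS-bla cells, 2500/well, were stimulated with 9-cis-RA at 500 or 100 nM final alongside test compound for 18 h at 37 C.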
# [5] = biological target: Retinoic acid receptor RXR-alpha (Homo sapiens) (UniProt P19793); test: as above; settings: HEK293T RXRa-UAS-bla, beta-lactamase ratio, antagonist mode
# Method in brief: as §1
# [6] = biological target: Thyroid hormone receptor beta (Homo sapiens) (UniProt P10828); test: qHTS assay for small molecule antagonists of thyroid hormone receptor beta signaling (AID 588547; active means well fitted inhibition curve with a large enough effect in the signal ratio, with a control signal flat, not every such curve was filed as active; the % refers to the signal ratio;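 further: cells stimulated with 0.4 nM T3 agonist during compound exposure; on the % scale 0 is the no-effect control and ±100 the full control effect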); settings: TR-UAS-bla HEK293, beta-lactamase ratio, antagonist mode, 18 h
# Method in brief: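 TR-UAS-bla GripTite HEK293 cells in 2% charcoal/dextran FBS medium; compounds 0.59 nM to 92 uM with T3 at 0.4nM final, 18 h at 37 C. Beta-lactamase read by CCF4 fluorescence (460/530 nm); Hill fits gave IC50 and efficacy.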
# [7] = biological target: Voltage-gated inwardly rectifying potassium channel KCNH2 (Homo sapiens) (UniProt Q12809); test: qHTS Assay for Small Molecule Inhibitors of the Human hERG Channel Activity (AID 588834); settings: U2OS BacMam hERG, FluxOR thallium flux fluorescence; series mostly up to 92.2 µM;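 further: lower thallium flux fluorescence means stronger hERG block; nearly all actives have a fitted effect of over 50% in size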; further: potency means the concentration at half of the fitted maximal effect
# Method in brief: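 Blockade is seen as reduced FluxOR thallium-flux fluorescence in U2OS cells expressing hERG from a BacMam construct, in Opti-MEM with 2% FCS. Concentration-response data fitted to the Hill equation for AC50.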
# [8] = qHTS assay for small molecule activators of the p53 signaling pathway (AID 651743; active means well fitted activation curve with a large enough effect in the signal ratio, not every such curve was filed as active; the % refers to the signal ratio; further: % of control where 0% means no effect); settings: HCT-116 p53RE-bla, beta-lactamase FRET ratio, 16 h; activation: stronger effect = higher value
# Method in brief: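 HCT-116 p53RE-bla, 4,000 cells/well; 5 h settle; cpd/DMSO 16 h, 37 C; LiveBLAzer B/G 2 h RT; fluorescence intensity.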
# [9] = biological target: Luciferin 4-monooxygenase (Photinus pyralis) (UniProt P08659); test: Biochemical firefly luciferase enzyme assay for NPC (AID 624030);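 further: purified P. pyralis luciferase at 10 nM with luciferin and ATP substrate; 0% = DMSO and -100% = full luciferase inhibition by PTC124 control; nearly all actives have a fitted effect of over 70% in size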; settings: purified P. pyralis luciferase, luminescence, 5 min; series mostly up to 58.6 µM
# Method in brief: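 Purified P. pyralis luciferase at 10 nM in 50 mM Tris Acetate (final), luminescence read within 5 minutes of enzyme addition to compounds. Activity normalised to PTC124 versus DMSO; concentration-response curves classed by r2, magnitude and activity.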
# [10] = S16 Schwann cell viability assay (CellTiter-Glo assay) (AID 624031); settings: S16 rat Schwann cells viability, 24 h; series mostly up to 57.5 µM;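 further: native untransfected S16 rat Schwann cells; cellular ATP luminescence as a viability measure; plate controls were DMSO-treated cells for no effect and cell-free wells for full effect; nearly all actives have a fitted effect of over 70% in size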
# Method in brief: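 Parental S16 cells, 24 h compound, 37 °C. ATP-luminescence viability; DMSO = 0% activity, empty wells as reference; curves classified by fit quality and efficacy.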
# [11] = S16 Schwann cell PMP22 intronic element firefly luciferase assay (AID 624032); settings: S16 rat Schwann cells, PMP22 element FLuc, 24 h; series mostly up to 57.5 µM; further: nearly all actives have a fitted effect of over 30% in size; further: potency means the concentration at half of the fitted maximal effect
# Method in brief: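 Rat S16 Schwann cells stably carrying firefly luciferase driven by a PMP22 intronic element, in 10% FBS, treated 24 h at 37 C. ONE-Glo luminescence normalized to PTC124 control and DMSO (0%); curves classed by r2, magnitude and activity.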
# [12] = S16 Schwann cell PMP22 intronic element beta-lactamase assay (AID 624044; calls by dose curve;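 further: 0% = DMSO and -100% = potassium clavulanate positive control; nearly all actives have a fitted effect of over 15% in size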); settings: S16 rat Schwann cells, PMP22 element beta-lactamase FRET, 24 h; series mostly up to 38.3 µM
# Method in brief: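 Rat S16 Schwann cells with beta-Lac driven by a PMP22 intronic element, compound-treated 24 h at 37 °C. LiveBLAzer FRET B/G read: 460 nm normalized to potassium clavulanate vs DMSO; 535 nm FRET as viability; concentration-effect curves classified.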
# [13] = biological target: Glutaminase kidney isoform, mitochondrial (Homo sapiens) (UniProt O94925); test: qHTS for Inhibitors of Glutaminase (GLS): LOPAC Validation (AID 624146); settings: glutaminase enzyme activity inhibition; series mostly up to 46.1 µM;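 further: glutamate product detected by oxidase and peroxidase coupled Amplex red fluorescence gain; on the % scale 0 is the no-effect control and ±100 the full control effect; nearly all actives have a fitted effect of over 60% in size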
# Method in brief: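 Coupled fluorescence readout: glutamate oxidase/HRP/Amplex Red detect glutamate formed by hKGA from L-glutamine (1 mM solution added). Buffer 45 mM KH2PO4 pH 8.2, 0.02% Tween-20; reads at t0 and 30 min RT.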
# [14] = qHTS of Trypanosoma Brucei Inhibitors: LOPAC Validation (AID 624147); settings: purified enzyme assay, luminescence, 45 min; series mostly up to 57.5 µM; further: 0% is about no effect
# Method in brief: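 Readout: single end-point luminescence (Kinase-Glo Plus, 10 min). Reaction conditions were TbPYK/substrate plus 130 uM ADP, 45 min at RT, pH 7.2 TEA buffer. No-enzyme wells served as controls, and data were normalized before concentration-response fitting.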
# [15] = HTS Assay for Allosteric Antagonists of the Human D2 Dopamine Receptor: Hit Validation in HTRF (AID 624455); settings: Cells stably expressing D1 dopamine receptor, inhibition mode; series mostly up to 46.1 µM;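 further: stable D1 dopamine receptor cell line scored for blocking the D1 response; on the % scale 0 is the no-effect control and ±100 the full control effect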
# Method in brief: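 Signal from an HTRF read-out in D1-expressing stable cells gave hit activity as inhibition of the D1 response.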
# [16] = qHTS assay for small molecule agonists of the antioxidant response element (ARE) signaling pathway (AID 651741; active means well fitted activation curve with a large enough effect in the signal ratio; the % refers to the signal ratio; further: potency means the concentration at half of the fitted maximal effect; on activation: % of control where 0% means no effect); settings: HepG2 ARE-bla reporter, beta-lactamase FRET ratio, 16 h; series mostly up to 96 µM
# Method in brief: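 HepG2 ARE-bla cells plated at 2,000 cells/well and incubated 5 h at 37 C/5% CO2 received 23 nL compound in DMSO. After 16 h at 37 C, LiveBLAzer B/G FRET substrate was applied for 2 h at room temperature and fluorescence read.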
# Sequence of Voltage-gated inwardly rectifying potassium channel KCNH2 (Homo sapiens) (Q12809 whole entry, looked up): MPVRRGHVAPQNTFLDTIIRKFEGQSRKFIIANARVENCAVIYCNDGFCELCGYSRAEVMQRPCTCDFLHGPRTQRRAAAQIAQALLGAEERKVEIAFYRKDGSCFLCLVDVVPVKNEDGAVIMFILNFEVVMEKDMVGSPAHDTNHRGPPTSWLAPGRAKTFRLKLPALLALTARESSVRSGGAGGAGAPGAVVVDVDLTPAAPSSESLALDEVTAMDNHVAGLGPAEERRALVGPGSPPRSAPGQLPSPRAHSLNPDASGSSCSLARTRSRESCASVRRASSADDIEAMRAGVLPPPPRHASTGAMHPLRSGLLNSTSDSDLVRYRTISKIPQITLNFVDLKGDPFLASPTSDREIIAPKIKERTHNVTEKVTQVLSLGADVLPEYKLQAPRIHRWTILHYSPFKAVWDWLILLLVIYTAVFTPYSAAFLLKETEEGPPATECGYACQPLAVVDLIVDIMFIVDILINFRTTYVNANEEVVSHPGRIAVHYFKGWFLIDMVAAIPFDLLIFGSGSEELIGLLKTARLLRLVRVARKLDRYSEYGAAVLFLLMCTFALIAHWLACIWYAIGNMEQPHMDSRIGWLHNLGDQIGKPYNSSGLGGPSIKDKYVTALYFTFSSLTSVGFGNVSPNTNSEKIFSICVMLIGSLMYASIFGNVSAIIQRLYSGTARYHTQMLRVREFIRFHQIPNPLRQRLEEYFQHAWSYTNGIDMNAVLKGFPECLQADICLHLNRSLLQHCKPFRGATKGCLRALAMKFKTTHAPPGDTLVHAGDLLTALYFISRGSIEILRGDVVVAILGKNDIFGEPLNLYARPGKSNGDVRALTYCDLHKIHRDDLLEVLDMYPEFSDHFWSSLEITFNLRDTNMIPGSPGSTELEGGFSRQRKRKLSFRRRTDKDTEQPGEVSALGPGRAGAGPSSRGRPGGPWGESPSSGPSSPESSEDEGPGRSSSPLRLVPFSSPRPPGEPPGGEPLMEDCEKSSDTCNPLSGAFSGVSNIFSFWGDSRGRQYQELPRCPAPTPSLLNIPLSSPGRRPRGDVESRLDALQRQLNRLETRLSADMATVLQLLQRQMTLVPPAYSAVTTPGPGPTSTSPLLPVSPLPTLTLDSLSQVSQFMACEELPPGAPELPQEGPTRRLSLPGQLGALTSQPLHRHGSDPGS
# Sequence of Retinoic acid receptor RXR-alpha (Homo sapiens) (P19793 whole entry, looked up): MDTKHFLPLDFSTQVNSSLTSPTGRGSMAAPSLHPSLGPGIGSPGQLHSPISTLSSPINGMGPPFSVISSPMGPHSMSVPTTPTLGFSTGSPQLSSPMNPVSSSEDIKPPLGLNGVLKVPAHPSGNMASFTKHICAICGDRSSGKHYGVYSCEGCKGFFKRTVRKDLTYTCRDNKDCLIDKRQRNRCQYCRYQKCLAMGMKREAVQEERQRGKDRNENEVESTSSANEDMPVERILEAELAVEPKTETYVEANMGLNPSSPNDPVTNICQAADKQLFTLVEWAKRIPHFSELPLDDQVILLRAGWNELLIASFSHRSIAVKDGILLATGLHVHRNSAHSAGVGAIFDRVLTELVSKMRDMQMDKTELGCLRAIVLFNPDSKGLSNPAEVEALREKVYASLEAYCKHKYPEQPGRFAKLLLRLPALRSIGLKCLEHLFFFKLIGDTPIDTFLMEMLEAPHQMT
# Sequence of Luciferin 4-monooxygenase (Photinus pyralis) (P08659 whole entry, looked up): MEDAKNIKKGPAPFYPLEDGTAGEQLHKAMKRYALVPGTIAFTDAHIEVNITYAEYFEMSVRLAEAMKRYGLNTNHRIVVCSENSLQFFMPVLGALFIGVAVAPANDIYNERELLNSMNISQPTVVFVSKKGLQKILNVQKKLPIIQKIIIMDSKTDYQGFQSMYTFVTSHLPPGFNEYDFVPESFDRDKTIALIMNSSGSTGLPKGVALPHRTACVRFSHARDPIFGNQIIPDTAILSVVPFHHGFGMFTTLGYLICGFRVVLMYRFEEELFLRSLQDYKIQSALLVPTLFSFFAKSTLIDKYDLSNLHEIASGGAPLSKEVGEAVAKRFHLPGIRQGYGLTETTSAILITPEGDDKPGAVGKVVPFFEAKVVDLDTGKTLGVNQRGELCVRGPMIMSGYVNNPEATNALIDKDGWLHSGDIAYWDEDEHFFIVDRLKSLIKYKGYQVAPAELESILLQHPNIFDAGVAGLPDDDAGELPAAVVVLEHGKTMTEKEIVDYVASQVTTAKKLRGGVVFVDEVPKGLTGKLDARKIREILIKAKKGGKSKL
# Sequence of Thyroid hormone receptor beta (Homo sapiens) (P10828 whole entry, looked up): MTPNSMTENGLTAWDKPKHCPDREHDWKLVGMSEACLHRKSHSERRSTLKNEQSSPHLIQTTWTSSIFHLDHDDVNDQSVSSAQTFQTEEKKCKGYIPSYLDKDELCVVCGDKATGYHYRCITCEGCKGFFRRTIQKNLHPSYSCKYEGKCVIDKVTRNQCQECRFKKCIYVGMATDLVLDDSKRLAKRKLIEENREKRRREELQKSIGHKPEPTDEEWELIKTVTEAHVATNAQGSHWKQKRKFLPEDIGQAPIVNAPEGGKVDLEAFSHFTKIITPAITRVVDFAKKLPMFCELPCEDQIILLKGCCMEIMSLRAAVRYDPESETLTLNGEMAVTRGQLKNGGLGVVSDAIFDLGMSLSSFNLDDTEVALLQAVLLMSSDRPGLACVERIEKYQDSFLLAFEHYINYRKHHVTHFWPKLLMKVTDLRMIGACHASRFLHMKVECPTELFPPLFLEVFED
# Sequence of Glutaminase kidney isoform, mitochondrial (Homo sapiens) (O94925 whole entry, looked up, canonical isoform): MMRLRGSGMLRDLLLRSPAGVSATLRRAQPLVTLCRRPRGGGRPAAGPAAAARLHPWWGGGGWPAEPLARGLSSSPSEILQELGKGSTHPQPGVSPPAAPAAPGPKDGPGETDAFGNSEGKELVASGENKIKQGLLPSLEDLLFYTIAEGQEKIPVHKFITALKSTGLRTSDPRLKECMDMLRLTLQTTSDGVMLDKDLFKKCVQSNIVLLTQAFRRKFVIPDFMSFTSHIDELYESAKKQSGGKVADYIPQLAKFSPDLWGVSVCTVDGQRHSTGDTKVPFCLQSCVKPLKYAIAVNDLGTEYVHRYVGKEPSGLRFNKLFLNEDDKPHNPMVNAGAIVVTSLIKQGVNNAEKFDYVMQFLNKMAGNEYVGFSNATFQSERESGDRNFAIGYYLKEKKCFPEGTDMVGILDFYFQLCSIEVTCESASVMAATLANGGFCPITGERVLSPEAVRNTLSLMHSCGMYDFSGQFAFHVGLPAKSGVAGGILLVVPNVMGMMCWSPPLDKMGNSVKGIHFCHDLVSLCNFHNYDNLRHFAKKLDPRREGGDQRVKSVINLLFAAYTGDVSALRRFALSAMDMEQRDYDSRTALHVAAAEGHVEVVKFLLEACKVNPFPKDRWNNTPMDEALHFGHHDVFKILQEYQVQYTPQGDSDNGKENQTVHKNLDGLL
smiles,measurement,setting,value
CCCCC(CC)COC(=O)c1ccccc1C(=O)O (stereo not drawn),max response,[1],0.375% and 2.79%
same,Potency,[2],inactive
same,outcome,[3],inactive
same,max response,[4],-0.199% and -12.8%
same,max response,[5],-7.29% (inactive) and -5.81% (inactive)
same,activity change % (negative = inhibition),[6],-5.5% (inactive) and 6.91% (inactive)
same,Potency,[7],inactive
same,activation,[8],-2.67% (inactive) and -0.261% (inactive)
Nc1ncnc2nc[nH]c12,Potency,[7],inactive
same,Potency,[9],inactive
same,Potency,[10],inactive
same,Potency,[11],inactive
same,Potency,[12],inactive
COc1cccc2c1[C@@H]1CN(CCCCn3c(=O)[nH]c4c(sc5ncc(-c6ccccc6)nc54)c3=O)C[C@@H]1CO2,Potency,[7],5.01 µM (active)
same,Potency,[9],inactive
same,Potency,[13],inactive
same,outcome,[14],inactive
same,outcome,[15],inactive
CC(C)(c1ccc(O)cc1)c1ccc(O)cc1,outcome,[3],inactive
same,max response,[4],-4.03% and -11.6%
same,max response,[5],-28% (inactive) and 10.2% (inactive)
same,activation,[8],-1.88% (inactive) and -5.31% (inactive) and -3.08% (inactive)
COC(=O)c1c(Cl)c(Cl)c(C(=O)OC)c(Cl)c1Cl,max response,[1],-4.07%
same,Potency,[2],inactive
same,outcome,[3],inactive
same,max response,[4],-11.5%
same,max response,[5],4.25% (inactive)
same,activity change % (negative = inhibition),[6],3.31% (inactive)
same,Potency,[9],inactive
same,Potency,[16],54.5 µM (active)
same,activation,[8],1.22% (inactive)
CCN(CC)CCOc1ccc(/C(=C(\Cl)c2ccccc2)c2ccccc2)cc1,max response,[4],-2.07%
same,Potency,[5],39.8 µM (active)
O=C(Oc1ccccc1)c1ccccc1O,outcome,[3],inactive
same,max response,[4],8.83% and -6.1%
same,max response,[5],0.088% (inactive) and -1.29% (inactive)
same,activity change % (negative = inhibition),[6],-5.55% (inactive) and -2.84% (inactive)
same,Potency,[9],inactive
same,Potency,[16],inactive
CN1CCC(Nc2ncc3ncnc(Nc4ccc(F)c(Cl)c4)c3n2)CC1,Potency,[7],12.6 µM (active)
same,Potency,[9],inactive
same,Potency,[11],36.1 µM (active)
C[C@]12CCC(=O)C=C1CC[C@@H]1[C@@H]2[C@@H](O)C[C@@]2(C)[C@H]1CC[C@]2(O)C(=O)COC(=O)CCC(=O)O,Potency,[7],inactive
same,Potency,[9],inactive
CCCC(=O)c1cc(O)c(O)cc1O,max response,[1],11.4%
same,Potency,[2],inactive
same,outcome,[3],inactive
same,max response,[4],4.85%
same,max response,[5],15.9% (inactive)
same,activity change % (negative = inhibition),[6],-21% (inactive)
same,Potency,[7],inactive
same,activation,[8],-5.77% (inactive)
Nc1ccc2cc3ccc(N)cc3nc2c1,Potency,[7],12.6 µM (active)
same,Potency,[9],inactive
same,Potency,[10],inactive
same,Potency,[11],inactive
Cc1ncc(CO)c(CO)c1O,max response,[1],-11.9%
same,Potency,[2],inactive
same,max response,[4],-0.0047%
same,max response,[5],7.42% (inactive)
same,Potency,[9],inactive
same,Potency,[16],inactive
CC(C)C(C)(C)C(C)(C)C(C)(C)S,max response,[1],-6.07% and -23.3%
same,Potency,[2],inactive
same,max response,[4],-12% and -14.7%
same,max response,[5],11.7% (inactive) and -0.658% (inactive)
same,activity change % (negative = inhibition),[6],1.2% (inactive) and -6.79% (inactive)
same,Potency,[7],inactive
same,Potency,[9],inactive
same,Potency,[16],inactive
same,activation,[8],1.86% (inactive) and -1.44% (inactive)
CC(C)(C)c1ccc(O)c(O)c1,outcome,[3],inactive
same,max response,[4],3.05% and -10.4%
same,max response,[5],-35.8% (inactive) and -24.1% (inactive)
same,activity change % (negative = inhibition),[6],-12.4% (inactive) and -14.4% (inactive)
same,Potency,[7],inactive
same,Potency,[16],37.6 µM (active) and 48.6 µM (active)
same,activation,[8],2.58% (inactive) and -2.7% (inactive)
CN1C(=O)c2ccccc2C1=O,max response,[1],-17.2%
same,Potency,[2],inactive
same,outcome,[3],inactive
same,activity change % (negative = inhibition),[6],-4.79% (inactive)
same,Potency,[9],inactive
same,Potency,[16],inactive
same,activation,[8],8.47% (inactive)
C[N+](C)(C)CCO,Potency,[7],inactive
same,Potency,[9],inactive
same,Potency,[13],inactive
same,outcome,[14],inactive
same,outcome,[15],inactive
COc1cc(C=O)ccc1O,max response,[1],-4.86%
same,Potency,[2],inactive
same,outcome,[3],inactive
same,max response,[4],-4.04% and -15.4%
same,max response,[5],30% (inactive) and 5.74% (inactive)
same,activity change % (negative = inhibition),[6],9.41% (inactive) and -10.4% (inactive)
same,Potency,[7],inactive
same,Potency,[9],inactive
same,activation,[8],-5.16% (inactive) and -4.75% (inactive)
C1=CC2C3C=CC(C3)C2C1 (stereo not drawn),max response,[1],15.9%
same,Potency,[2],inactive
same,outcome,[3],inactive
same,activity change % (negative = inhibition),[6],2.01% (inactive)
same,Potency,[7],inactive
same,Potency,[9],inactive
same,Potency,[16],inactive
same,activation,[8],-1.4% (inactive)
c1ccc2occc2c1,max response,[1],-16.2%
same,Potency,[2],inactive
same,outcome,[3],inactive
same,max response,[4],-13.5% and -7.35%
same,max response,[5],6.36% (inactive) and -5.03% (inactive)
same,Potency,[7],inactive
same,Potency,[9],inactive
same,activation,[8],-0.261% (inactive) and -6.48% (inactive) and -3.89% (inactive)
Brc1ccccc1-c1ccccc1,max response,[1],10.3%
same,Potency,[2],inactive
same,outcome,[3],inactive
same,max response,[4],1.21%
same,max response,[5],-2.01% (inactive)
same,activity change % (negative = inhibition),[6],-16.6% (inactive)
same,Potency,[9],inactive
same,Potency,[16],inactive
same,activation,[8],0.157% (inactive)
Cc1ccc(O)cc1,max response,[1],-3.32%
same,Potency,[2],inactive
same,outcome,[3],inactive
same,max response,[4],-4.07%
same,max response,[5],9.57% (inactive)
same,activity change % (negative = inhibition),[6],-4.08% (inactive)
same,Potency,[7],inactive
same,activation,[8],-3.91% (inactive)
O=C(Oc1ccccc1)c1cccc(C(=O)Oc2ccccc2)c1,max response,[1],15.8%
same,Potency,[2],inactive
same,outcome,[3],inactive
same,max response,[4],0.814%
same,max response,[5],-33.4% (inactive)
same,activity change % (negative = inhibition),[6],0.996% (inactive)
